# Screening results from PubChem BioAssay.
# LGR2 inh = Drosophila LGR2 receptor signaling inhibition | HEK293 LGR2, CRE-luciferase, bursicon-stimulated, 4 h | inhibition, % at 9.99 µM | AID 720647 | 0.35% of 380,000 active;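 active means drop in luminescence signal, shown as inhibition above about 50% in the replicate tests, limit read from the data, passing the limit was not always enough; inconclusive means probably only some replicates passing the limit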;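 further: agonist challenge used bursicon conditioned medium at about half maximal strength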
# PAX8 inh HTS = inhibitors of PAX8 transcriptional activity in RMG-I cells. RMG-I TPO-luciferase reporter, SteadyGlo, 24 h. inhibition, % at 12.6 µM. 1.2% of 360,000 active. AID 652154;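 active means mean replicate inhibition at least 60% with every replicate also reaching 60%; inconclusive means only one of the two criteria is met; inactive means mean below 60% and not all replicates reaching 60%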;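 further: luciferase light reporting Pax8 driven TPO promoter activity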
# LMP1 NFkB inh = inhibitors of Epstein-Barr LMP1-induced NF-kappaB reporter; LMP1-induced NF-kappaB luciferase reporter cells, luminescence; inhibition, % at 12.5 µM; 0.69% of 350,000 active; AID 504558; in the data active means inhibition above about 41%; inconclusive means no clear call, values can overlap the other calls
# EWS-Fli inh = EWS/Fli transcriptional activity inhibition | inhibition, % at 12.6 µM | 0.67% of 350,000 active | A673 NR0B1-luciferase reporter, viability-normalised;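 active means mean inhibition of at least 50% after viability correction, with every replicate also passing that limit; inconclusive means mean reaches 50% but only one of two replicates passes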;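 further: firefly luciferase signal divided by Alamar Blue viability fluorescence both relative to DMSO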
# Shn3 3UTR inh = reduces Shn3 3'UTR luciferase signal in osteoblasts; Clone20 osteoblast Shn3 3'UTR firefly luciferase, 24 h; inhibition, % at 12.5 µM; 0.52% of 360,000 active;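 active means mean inhibition of at least 75% with every replicate also reaching 75%; inconclusive means mean inhibition at least 75% but some replicate below; inactive means mean inhibition below 75%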
# TRPM1 prom inh = reduces MITF-dependent TRPM1 promoter luciferase signal. SK-MEL-5 TRPM1 promoter luciferase, 24 h. inhibition, % at 12.5 µM. 0.83% of 330,000 active. AID 488899;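 active means mean inhibition across replicates of 60% or more, whatever share of single replicates reaches that level; inconclusive means some that reach 60%, reason not given; inactive means mean inhibition across replicates below 60%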
# A number is an active result; n = inactive; u = inconclusive; x = no result given. In the library only some 2.2% were active in any assay of this set; here they are far more common.
SMILES,LGR2 inh,PAX8 inh HTS,LMP1 NFkB inh,EWS-Fli inh,Shn3 3UTR inh,TRPM1 prom inh
C[C@@H]1CCCCO[C@H](CN(C)CC2CCCCC2)[C@H](C)CN([C@@H](C)CO)C(=O)c2cc(NS(=O)(=O)c3ccc(Cl)cc3)ccc2O1,n,104,x,65,x,x
CN(C)c1c([N+](=O)[O-])cc(N2C(=O)C=CC2=O)cc1[N+](=O)[O-],x,x,n,x,n,63
COc1cc(C(=O)Oc2c(CN3CCOCC3)cc(Cl)c3cccnc23)cc(OC)c1OC,x,x,n,x,n,69
COc1ccc(-c2ccc(C3[C@@H]4CN(Cc5cccc(OC)c5)C[C@H]3N4)cc2)cc1 (stereo partly specified),n,n,x,n,x,x
CCC1=Nc2cc(C(=O)NCc3ccco3)ccc2Sc2ccc(C)cc21,x,84,n,n,n,n
O=S(=O)(Nc1ccc(O)c(Sc2nc3ccccc3s2)c1)c1ccc(F)cc1,n,n,n,x,n,n
Cc1ccc(OC(=O)N(C)C[C@@H]2OCc3cn(nn3)CCCC(=O)N([C@H](C)CO)C[C@@H]2C)cc1,n,n,x,n,x,x
C[C@@H]1CCCCO[C@@H](CN(C)Cc2ccc(C(F)(F)F)cc2)[C@H](C)CN([C@@H](C)CO)C(=O)c2cc(NC(=O)Nc3ccc4c(c3)OCO4)ccc2O1,n,72,x,n,x,x
C(#Cc1ccccc1)C[N+]1(CC#Cc2cccc3ccccc23)CCCC1,n,63,n,n,n,u
CN(C)CCCCCCNC(=O)[C@@H]1C[C@@H]2C(=O)N3CCC[C@H]3C(=O)N2[C@@H]1c1ccc(O)cc1,x,n,x,n,x,x
Cn1c(N)c(C(=O)COC(=O)c2ccccc2C(=O)c2ccccc2)c(=O)n(C)c1=O,n,n,n,n,n,x
CCN(CC)CCNC(=O)c1ccc(NC(=O)c2ccc3c(c2)CCC3)cc1,n,n,n,n,n,n
CN1CC(=O)N2C(c3ccc(Cl)cc3)c3[nH]c4ccccc4c3C[C@H]2C1=O (stereo partly specified),n,103,n,n,n,n
C[C@H](CO)N1C[C@H](C)[C@H](CN(C)CC2CCCCC2)Oc2ccc(NC(=O)Nc3ccc(F)cc3)cc2CC1=O,n,n,x,60,x,x
COc1ccc(S(=O)(=O)N(C)C[C@@H]2Oc3ccc(NC(=O)Nc4ccc(C(F)(F)F)cc4)cc3CC(=O)N([C@H](C)CO)C[C@H]2C)cc1,n,n,x,n,x,x
Cc1ccc(-c2ccc3c(c2)O[C@@H](CN(C)S(C)(=O)=O)[C@@H](C)CN([C@H](C)CO)S3(=O)=O)cc1,n,x,x,n,x,x
C[C@H](CO)N1C[C@H](C)[C@@H](CN(C)Cc2ccc(Cl)c(Cl)c2)Oc2ccc(NS(=O)(=O)c3ccc(Cl)cc3)cc2CC1=O,n,70,x,n,x,x
NC(=O)c1c(NC(=O)c2ccc([N+](=O)[O-])o2)sc2c1CCCC2,n,n,n,n,n,62
Oc1ccc(CN2CCC(Cc3ccccc3)CC2)c2cccnc12,n,76,x,n,x,x
CC(=O)c1sc(NC(=O)CCS(=O)(=O)c2ccc(F)cc2)nc1C,n,77,n,n,n,x
COc1ccc(S(=O)(=O)N(C)C[C@@H]2Oc3ccc(NC(=O)Nc4ccc(C(F)(F)F)cc4)cc3CC(=O)N([C@H](C)CO)C[C@@H]2C)cc1,n,78,x,n,x,x
O=C(Nc1cccc(F)c1)N1CCCCN2[C@H](C1)[C@H](c1ccc(C#Cc3ccccc3)cc1)[C@@H]2CO,n,n,x,n,x,x
CCCC(=O)Nc1ccc2c(c1)OC[C@H](C)N(C(=O)CC1CC1)C[C@@H](C)[C@@H](OC)CN(C)C2=O,n,n,x,n,x,x
CCC(=O)Nc1ccc2c(c1)C(=O)N(C)C[C@H](OC)[C@@H](C)CN(C(=O)c1ccc(F)cc1)[C@H](C)CO2,n,x,x,n,x,x
CC(=O)N1[C@@H]2Cn3c(ccc(-c4ccc(F)cc4)c3=O)[C@H]1[C@@H](C(=O)N(C)C)[C@@H]2CO,n,x,x,n,x,x
SMILES,LGR2 inh,PAX8 inh HTS,LMP1 NFkB inh,EWS-Fli inh,Shn3 3UTR inh,TRPM1 prom inh
COc1cc(-c2onc3ccc(Br)cc23)cc(OC)c1OC,n,n,n,56,n,n
COc1cc2sc3ccc(C#CC4(O)CCCCC4)cc3c(=O)c2cc1OC,94,n,n,n,n,n
COc1ccc(OC)c(NC(=O)COc2coc(CN3CCc4ccccc43)cc2=O)c1,n,n,50,n,n,n
C[C@@H]1CN([C@H](C)CO)C(=O)Cc2cc(NS(=O)(=O)c3ccc(F)cc3)ccc2O[C@H]1CN(C)Cc1ccc(Cl)c(Cl)c1,n,n,x,n,x,x
COc1ccc(S(=O)(=O)Nc2ccc3c(c2)C(=O)N([C@H](C)CO)C[C@H](C)[C@H](CN(C)Cc2ccc(C(F)(F)F)cc2)OCCCC[C@@H](C)O3)cc1,n,n,x,n,x,x
C[C@@H]1CN([C@@H](C)CO)C(=O)c2cc(NC(=O)CCCN(C)C)ccc2O[C@@H](C)CCCCO[C@@H]1CN(C)S(=O)(=O)c1ccc(F)cc1,n,n,x,n,x,x
O=C(Nc1ccc(-c2nc3ccccc3s2)cc1)C1=COCCO1,95,n,72,x,n,n
